Results published in PubChem BioAssay (Tox21).
“And” between values parts separate entries of the source, which are not always exact repeats. Equal values may be shown once. Results filed as inconclusive are left out. More than one record can exist for a structure, and the calls need not agree. The source made the active and inactive calls. Unless noted, calls come from the whole dose curve; as a rule, active = well fitted curve in the direction sought with a large enough effect in the repeat runs; inconclusive = weak or mixed curves; inactive = no such curve, though single readings can be large; an effect the other way counts as inactive or inconclusive.

What was measured:
[1] = qHTS assay to identify small molecule antagonists of the glucocorticoid receptor (GR) signaling pathway - cell viability counter screen (AID 720693); note: nearly all actives have a fitted effect of over 55% in size
[2] = qHTS assay for identifying genotoxic compounds that show differential cytotoxicity against isogenic chicken DT40 cell lines with known DNA damage response pathways - wild type cell line (AID 743012); note: nearly all actives have a fitted effect of over 60% in size; note: potency is the fitted concentration of half-maximal effect
Summary of the method: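 Endpoint: CellTiter-Glo luminescence, 30 min RT. Cells: wild type DT40, 300/well. Exposure: compounds in DMSO, 40 h, 37 C/5% CO2, after ~0.5 h pre-incubation.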

[3] = qHTS assay for identifying genotoxic compounds that show differential cytotoxicity against isogenic chicken DT40 cell lines with known DNA damage response pathways - Rev3 mutant cell line (AID 743014); note: nearly all actives have a fitted effect of over 55% in size; note: potency is the fitted concentration of half-maximal effect
[4] = qHTS assay for identifying genotoxic compounds that show differential cytotoxicity against isogenic chicken DT40 cell lines with known DNA damage response pathways - Rad54/Ku70 mutant cell line (AID 743015); note: nearly all actives have a fitted effect of over 60% in size; note: potency is the fitted concentration of half-maximal effect
[5] = qHTS assay to identify small molecule antagonists of the androgen receptor (AR) signaling pathway - cell viability counter screen (AID 743033; note: nearly all actives have a fitted effect of over 45% in size)
[6] = qHTS assay to identify small molecule antagonists of the androgen receptor (AR) signaling pathway using the MDA cell line - cell viability counter screen (AID 743041; note: nearly all actives have a fitted effect of over 45% in size)
Summary of the method: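 Cytotoxicity counter screen: MDA-kb2 AR-luc cells, compound + R1881, 16 h, 37C, 0% CO2; CellTiter-Fluor added at 15.5 h, fluorescence read after 30 min.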

[7] = qHTS assay to identify small molecule antagonists of the thyroid receptor (TR) signaling pathway - cell viability counter screen (AID 743064); note: nearly all actives have a fitted effect of over 50% in size
Summary of the method: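 In-well cytotoxicity read by CellTiter-Fluor (30 min, 37 C) following 23.5 h exposure of GH3 cells bearing a TRE-luciferase sensor. Compounds were added alongside 1 nM (final) T3 to drive TR transactivation.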

[8] = qHTS assay to identify small molecule antagonists of the thyroid receptor (TR) signaling pathway (AID 743065); note: series mostly up to about 70 µM; nearly all actives have a fitted effect of over 55% in size
Summary of the method: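 GH3.TRE-Luc rat pituitary cells (two TREs driving luciferase) were dosed with compound, then stimulated with 1 nM T3 (final) for 23.5 h at 37 C. ONE-Glo luminescence was the read-out, with CellTiter-Fluor fluorescence as the cytotoxicity counter-screen.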

[9] = system: thyroid hormone receptor (rat, GH3 cells); experiment: qHTS assay to identify small molecule agonists of the thyroid receptor (TR) signaling pathway (AID 743066; calls by dose curve)
[10] = target: Estrogen receptor (Homo sapiens) (UniProt P03372); experiment: qHTS assay to identify small molecule antagonists of the estrogen receptor alpha (ER-alpha) signaling pathway (AID 743069; active = well fitted curve in the direction sought with a large enough effect in the signal ratio in the repeat runs, not every such curve was filed as active; the % refers to the signal ratio)
Chain of Estrogen receptor (Homo sapiens) (P03372 whole entry, looked up): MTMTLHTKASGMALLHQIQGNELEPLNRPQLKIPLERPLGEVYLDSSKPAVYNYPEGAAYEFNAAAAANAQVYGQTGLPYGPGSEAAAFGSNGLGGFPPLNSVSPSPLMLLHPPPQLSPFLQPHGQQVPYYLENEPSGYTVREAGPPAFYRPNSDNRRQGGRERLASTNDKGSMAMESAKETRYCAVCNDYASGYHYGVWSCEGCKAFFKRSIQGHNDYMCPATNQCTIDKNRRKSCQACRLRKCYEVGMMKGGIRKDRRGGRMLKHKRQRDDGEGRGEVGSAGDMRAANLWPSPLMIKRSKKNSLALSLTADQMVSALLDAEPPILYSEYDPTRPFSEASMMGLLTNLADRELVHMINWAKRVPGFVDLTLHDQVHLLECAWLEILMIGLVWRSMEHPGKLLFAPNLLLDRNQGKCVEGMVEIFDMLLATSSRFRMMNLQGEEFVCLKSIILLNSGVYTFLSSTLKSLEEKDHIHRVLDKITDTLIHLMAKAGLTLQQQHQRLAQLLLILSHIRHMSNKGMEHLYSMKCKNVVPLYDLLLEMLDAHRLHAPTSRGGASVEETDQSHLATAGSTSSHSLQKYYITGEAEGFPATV
Summary of the method: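 Beta-lactamase FRET fluorescence is read after 2 hr at room temperature with LiveBLAzer B/G substrate. Before that, ER-alpha-bla HEK293 cells sit 4 hr after plating, then receive compound plus 17beta-estradiol and incubate 18 hr at 37C.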

[11] = qHTS assay to identify small molecule antagonists of the estrogen receptor alpha (ER-alpha) signaling pathway - cell viability counter screen (AID 743074; calls by dose curve;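 note: HEK293 cells carrying ER-alpha-UAS-bla reporter stimulated with 17beta-estradiol; nearly all actives have a fitted effect of over 45% in size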)
[12] = target: Estrogen receptor (Homo sapiens) (UniProt P03372); experiment: qHTS assay to identify small molecule agonists of the estrogen receptor alpha (ER-alpha) signaling pathway (AID 743075; calls by dose curve;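 note: HEK293 GripTite cells with ER-alpha and UAS-driven beta-lactamase reporter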)
[13] = target: Estrogen receptor (Homo sapiens) (UniProt P03372); experiment: qHTS assay to identify small molecule agonists of the estrogen receptor alpha (ER-alpha) signaling pathway using the BG1 cell line (AID 743079); note: nearly all actives have a fitted effect of over 20% in size; note: potency is the fitted concentration of half-maximal effect
[14] = qHTS assay to identify small molecule antagonists of the estrogen receptor alpha (ER-alpha) signaling pathway using the BG1 cell line (AID 743080; calls by dose curve;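 note: BG1 cells stimulated with 17beta-estradiol alongside compound; series mostly up to about 70 µM; nearly all actives have a fitted effect of over 25% in size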)
Summary of the method: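 After 5 days in phenol-red-free 10% charcoal-stripped FBS medium, BG1-Luc-4E2 cells were seeded, left 24 h at 37 C, co-treated with compounds and 17beta-estradiol for 21.5 h, then assayed for viability and luciferase.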

[15] = qHTS assay to identify small molecule antagonists of the estrogen receptor alpha (ER-alpha) signaling pathway using the BG1 cell line - cell viability counter screen (AID 743081);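 note: compound given together with 17beta-estradiol as the ER stimulus; series mostly up to about 70 µM; nearly all actives have a fitted effect of over 45% in size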
Aromatase (Homo sapiens) = Aromatase (Homo sapiens) (UniProt P11511); experiment: qHTS assay to identify aromatase inhibitors (AID 743083); note: series mostly up to about 70 µM; nearly all actives have a fitted effect of over 55% in size
Chain of Aromatase (Homo sapiens) (P11511 whole entry, looked up): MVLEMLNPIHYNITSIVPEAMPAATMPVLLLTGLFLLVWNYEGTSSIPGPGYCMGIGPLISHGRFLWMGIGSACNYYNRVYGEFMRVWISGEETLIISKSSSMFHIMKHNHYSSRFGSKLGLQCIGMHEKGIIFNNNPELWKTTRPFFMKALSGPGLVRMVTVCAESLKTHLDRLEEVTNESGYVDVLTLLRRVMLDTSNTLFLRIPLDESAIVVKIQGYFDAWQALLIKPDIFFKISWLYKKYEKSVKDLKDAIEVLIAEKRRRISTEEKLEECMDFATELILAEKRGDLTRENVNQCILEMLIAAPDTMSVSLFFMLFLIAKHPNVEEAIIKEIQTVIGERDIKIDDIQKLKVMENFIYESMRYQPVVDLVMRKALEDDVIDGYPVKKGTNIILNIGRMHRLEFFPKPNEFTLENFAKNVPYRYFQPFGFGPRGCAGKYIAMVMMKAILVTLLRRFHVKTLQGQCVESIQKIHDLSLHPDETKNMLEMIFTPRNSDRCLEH

[16] = target: Androgen receptor (Homo sapiens) (UniProt P10275); experiment: qHTS assay to identify small molecule antagonists of the androgen receptor (AR) signaling pathway (AID 743035; active = well fitted inhibition curve with a large enough effect in the signal ratio in the repeat runs, not every such curve was filed as active; the % refers to the signal ratio)
Chain of Androgen receptor (Homo sapiens) (P10275 whole entry, looked up): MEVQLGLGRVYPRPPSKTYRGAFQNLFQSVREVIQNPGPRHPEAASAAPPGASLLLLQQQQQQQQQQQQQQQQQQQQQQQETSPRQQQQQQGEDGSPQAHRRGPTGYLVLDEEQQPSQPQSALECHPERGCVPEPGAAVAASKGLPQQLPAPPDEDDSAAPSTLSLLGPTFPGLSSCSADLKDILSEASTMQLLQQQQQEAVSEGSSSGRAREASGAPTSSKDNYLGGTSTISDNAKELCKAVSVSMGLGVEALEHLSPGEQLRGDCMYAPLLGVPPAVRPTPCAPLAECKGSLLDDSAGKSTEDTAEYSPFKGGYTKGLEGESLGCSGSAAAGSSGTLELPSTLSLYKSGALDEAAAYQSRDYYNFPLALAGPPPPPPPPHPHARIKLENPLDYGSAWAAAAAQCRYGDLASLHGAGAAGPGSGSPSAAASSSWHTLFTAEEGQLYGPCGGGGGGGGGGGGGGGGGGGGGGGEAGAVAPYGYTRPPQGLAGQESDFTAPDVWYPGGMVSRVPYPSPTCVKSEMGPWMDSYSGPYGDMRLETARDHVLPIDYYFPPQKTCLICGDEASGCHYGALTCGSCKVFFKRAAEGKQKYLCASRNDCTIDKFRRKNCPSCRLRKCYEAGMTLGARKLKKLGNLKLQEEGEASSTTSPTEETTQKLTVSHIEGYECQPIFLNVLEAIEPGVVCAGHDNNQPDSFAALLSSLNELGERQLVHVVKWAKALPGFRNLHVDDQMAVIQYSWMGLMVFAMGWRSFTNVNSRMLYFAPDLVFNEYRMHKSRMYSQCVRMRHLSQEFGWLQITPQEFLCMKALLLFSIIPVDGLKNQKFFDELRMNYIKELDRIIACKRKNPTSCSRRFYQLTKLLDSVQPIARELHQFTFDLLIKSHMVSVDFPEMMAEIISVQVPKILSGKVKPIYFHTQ
Summary of the method: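 R1881 agonist challenge of a HEK293 UAS-beta-lactamase AR reporter line in the presence of compound (16 h, 37C); signal taken as FRET fluorescence after 2 h with LiveBLAzer B/G substrate at room temperature.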

[17] = target: Androgen receptor (Homo sapiens) (UniProt P10275); experiment: qHTS assay to identify small molecule agonists of the androgen receptor (AR) signaling pathway (AID 743036; active = well fitted activation curve with a large enough effect in the signal ratio in the repeat runs, with a control signal flat, not every such curve was filed as active; the % refers to the signal ratio)
Summary of the method: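 Activation was read as beta-lactamase FRET signal from LiveBLAzer B/G substrate, added for 2 h at room temperature. Before that, GeneBLAzer AR-UAS-bla GripTite (HEK293) cells had 16 h compound exposure at 37C.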

[18] = target: Androgen receptor (Homo sapiens) (UniProt P10275); experiment: qHTS assay to identify small molecule agonists of the androgen receptor (AR) signaling pathway using the MDA cell line (AID 743040; note: nearly all actives have a fitted effect of over 20% in size)
Summary of the method: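 Luciferase read-out, ONE-Glo, 30 min RT. Cells: MDA-kb2 AR-luc, MMTV promoter with AR and GR response elements. Compound exposure 16 h, 37C, 0% CO2, after 5 h pre-incubation. qHTS agonist mode.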

[19] = target: Androgen receptor (Homo sapiens) (UniProt P10275); experiment: qHTS assay to identify small molecule antagonists of the androgen receptor (AR) signaling pathway using the MDA cell line (AID 743042; note: nearly all actives have a fitted effect of over 55% in size)
Summary of the method: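 MDA-kb2 breast carcinoma cells carrying MMTV-luciferase (AR/GR responsive) were co-treated with compounds and the agonist R1881 for 16 h at 37C. Inhibition read as ONE-Glo luminescence; CellTiter-Fluor fluorescence measured in parallel for cytotoxicity.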

Measured: Potency

OCC(O)CCl (stereo not drawn)
not listed: [16] | [17] | [18] | [19]
inactive: all other assays above

CCCCC(CC)C(=O)Cl (stereo not drawn)
not listed: [16] | [17] | [18] | [19]
inactive: all other assays above

CN1C(=O)CCS(=O)(=O)C1c1ccc(Cl)cc1 (stereo not drawn)
not listed: [10] | [12] | [13] | [14] | [16] | [17] | [18] | [19]
inactive: all other assays above

c1ccc2c(c1)CCCC2
not listed: [7]
inactive: all other assays above

C[C@]12CC[C@H](O)CC1=CC[C@@H]1[C@@H]2CC[C@]2(C)C(=O)CC[C@@H]12
active: [2] 29.8 µM | [3] 26.6 µM and 68.7 µM and 54.5 µM | [4] 29.8 µM and 61.2 µM and 54.5 µM
inactive: [1] | [5] | [6] | [7] | [8] | [9] | [11] | [15] | Aromatase (Homo sapiens)

Cl[C@H]1OCCO[C@@H]1Cl
not listed: [10] | [12] | [13] | [14] | [16] | [17] | [18] | [19]
inactive: all other assays above

O=C(O)c1cc(Oc2ccc(C(F)(F)F)cc2Cl)ccc1[N+](=O)[O-]
not listed: [10] | [12] | [13] | [14] | [16] | [17] | [18] | [19]
inactive: all other assays above

CNC(=O)O/N=C(\SC)C(=O)N(C)C
active: [3] 61.1 µM | [4] 54.4 µM | [13] 66.7 µM
inactive: all other assays above

OC[C@@H](O)[C@H]1O[C@@H]2O[C@H](C(Cl)(Cl)Cl)O[C@@H]2[C@H]1O
not listed: [16] | [17] | [18] | [19]
inactive: all other assays above

Cc1ccc(O)c(C)c1
not listed: [16] | [17] | [18] | [19]
inactive: all other assays above

C=CCN=C=S
active: [3] 62.5 µM
not listed: [16] | [17] | [18] | [19]
inactive: all other assays above

CNC(=O)O/N=C/C(C)(C)SC
not listed: [16] | [17] | [18] | [19]
inactive: all other assays above

N#Cc1ccccn1
not listed: [7] | [16] | [17] | [18] | [19]
inactive: all other assays above

COS(=O)(=O)OC
not listed: [3] | [16] | [17] | [18] | [19]
inactive: all other assays above

O=C(O)C1C(C(=O)O)C2(Cl)C(Cl)=C(Cl)C1(Cl)C2(Cl)Cl (stereo not drawn)
not listed: [7] | [16] | [17] | [18] | [19]
inactive: all other assays above

Cc1cccc(C)c1NC(=O)CN1CCCC1=O
not listed: [7] | [16] | [17] | [18] | [19]
inactive: all other assays above

CCOc1ccc(N)cc1
61.3 µM (active) and inactive: [4]
not listed: [7] | [16] | [17] | [18] | [19]
inactive: all other assays above
